Laboratory results as given in PubChem BioAssay (NCI).
Compounds without any hit were thinned out: in the full panel of roughly 83,000, 20% have a hit.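 A percent growth of 40 corresponds to 60% growth inhibition; 0 means no net growth; -100 means all cells died. Active threshold: below 10.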 Unmarked numbers belong to inactive results. Active and inactive are the calls of the source.

Assays:
Test in all cases: NCI-60 one-dose screen, 48 h (100 = growth as untreated, 0 = no growth, -100 = all killed)
Conditions in all cases: 10 µM unless noted
[1] = tested on: SK-MEL-2 melanoma
[2] = tested on: EKVX NSCLC
[3] = tested on: SN12C renal
[4] = tested on: UO-31 renal
[5] = tested on: TK-10 renal
[6] = tested on: ACHN renal
[7] = tested on: CAKI-1 renal
[8] = tested on: A498 renal
[9] = tested on: CCRF-CEM leukemia
[10] = tested on: MOLT-4 leukemia

| Compound | growth [1] | growth [2] | growth [3] | growth [4] | growth [5] | growth [6] | growth [7] | growth [8] | growth [9] | growth [10] |
| --- | --- | --- | --- | --- | --- | --- | --- | --- | --- | --- |
| C=CCO[C@H]1CO[C@H]2[C@@H]1OC[C@@H]2Oc1ccc(Nc2ccnc(Nc3ccc(O[C@H]4CO[C@H]5[C@@H]4OC[C@@H]5OCC=C)c(Cl)c3)n2)cc1Cl | 104% | -71% (active) | -95.5% (active) | -91.3% (active) | -54.4% (active) | 14.5% | -7.16% (active) | 95.6% | -9.75% (active) | -39.3% (active) |
| NC(=O)c1c(NC(=O)c2ccccn2)sc2c1CCC(=O)C2 | 37.8% | 33.8% | 25.9% | 4.56% (active) | 38.3% | 5.89% (active) | -2.09% (active) | 86.1% | 12.7% | 81.6% |
| COc1ccc2cc(-c3ccc(C(=O)NN)c(C)n3)ccc2c1 | 102% | 99.5% | 96.6% | 83.5% | 95.6% | 103% | 103% | 90.7% | 91.3% | 74% |
| CCc1cc(Cc2cc(CC)cc(C(C)(C)C)c2O)c(O)c(C(C)(C)C)c1 | 52.9% | 17.7% | 19.1% | 30.4% | 37.8% | 13.1% | 19.6% | 63.7% | 12.9% | 14.4% |
| Nc1ccc2c(S(=O)(=O)O)ccc(S(=O)(=O)O)c2c1 | 103% | 103% | 95.3% | 81.6% | 108% | 96.4% | 95.6% | 116% | 56.5% | 80.3% |
| COc1ccc(-c2nc3sccn3c2/C=C/C(=O)c2c[nH]c3ccccc23)cc1 | 90.9% | 58.3% | 71.7% | 82.7% | 73% | 40.6% | 49.6% | 68.2% | 90.9% | -5.59% (active) |
| O=c1oc2ccc(Cl)cc2cc1-c1cs/c(=N/N=C\c2ccc(Cl)cc2)n1/N=C/c1ccc(Cl)cc1 | 92.6% | 107% | 94% | 90.1% | 99.4% | 112% | 110% | 83.9% | 104% | 93.8% |
| Cn1ccc(Cc2cnc(N)s2)n1 | 97.4% | 106% | 104% | 86.2% | 88.7% | 99.8% | 93.6% | 94.2% | 100% | 93.3% |
| CC(C)CCC[C@@H](C)[C@H]1CCC2C3=CCC4C(=O)C=CC(=O)C4C3CC[C@@]21C (stereo not given in full) | -16.4% (active) | -10% (active) | 20.1% | -67.9% (active) | -36.6% (active) | 4.54% (active) | -56.3% (active) | -6.21% (active) | 17% | 10.4% |
| Cc1ccc(C)c2c1C(=O)OC2=O | 84.6% | 105% | 97.9% | 79.1% | 102% | 98.8% | 99.4% | 101% | 102% | 3.4% (active) |
| CC(=O)Nc1ccc2c(c1)Cc1c(F)cccc1-2 | 128% | 101% | 101% | 49.2% | 103% | 93% | 87.2% | 77.6% | 85.6% | 111% |
| COc1ccc(/C(C)=C(\c2ccc(Cl)cc2)c2ccc(OCCN(C)C)cc2)cc1F | 105% | 81.6% | 70.6% | 54.7% | 59.1% | 92% | 56.2% | 98.5% | 40.2% | 39.5% |
| c1ccc2c(c1)ncn2-c1nc2ccccc2n2c1nc1ccccc12 | 104% | 61.8% | 85.9% | 48% | 79.6% | 63.1% | 62.3% | 82.4% | 80.6% | 80.3% |
| CC(=O)OCCc1ccccc1 | 99.6% | 96.2% | 95% | 97.8% | 106% | 100% | 77.1% | 95.5% | 105% | 91.9% |
| CCN1CCN(c2ccc(Nc3cc(-c4cccnc4Nc4c(Cl)c(OC)cc(OC)c4Cl)ncn3)cc2)CC1 | 74.9% | 87.4% | 56.6% | 52.8% | 68.1% | 42.6% | 48.5% | 21.8% | 31.6% | 9.51% (active) |
| N#Cc1c(-c2ccccc2)nc(SCC2CO2)nc1N1CCOCC1 (stereo not given) | 66.9% | 78.4% | 69.9% | 29.5% | 68.6% | 59.2% | 38.6% | -15.2% (active) | 96.6% | 68.6% |
| N#Cc1c(N)nc2c(nnn2-c2cccc(C(F)(F)F)c2)c1N | 91.2% | 29.1% | 87.7% | 58.2% | 90.2% | 87.7% | 77.2% | 97.7% | 87.9% | 75.8% |
| CCN(CC)CC(O)CNc1c2ccc(Cl)cc2nc2ccc(OC)cc12 (stereo not given) | -63.4% (active) | 7.93% (active) | 4.08% (active) | -19.3% (active) | -21.8% (active) | 12.1% | -63.6% (active) | 43.6% | 0.913% (active) | 4.43% (active) |
| COc1ccc(-c2cn(-c3cccc(C(=O)/C=C/c4cc(OC)c(OC)c(OC)c4)c3)c(=O)[nH]2)cc1 | -21.5% (active) | 6.73% (active) | 9.79% (active) | -33.9% (active) | 60.8% | -49.9% (active) | -12.1% (active) | 62.8% | 6.11% (active) | 3.77% (active) |
| Cc1nc(Nc2ccc(NC(=S)Nc3ccccc3)cc2)c2ccccc2n1 | 111% | 95.6% | 101% | 85.7% | 131% | 102% | 91.3% | 100% | 93.1% | 85.6% |
| O=C1/C(=C/c2ccc([N+](=O)[O-])cc2)COc2ccc(O)c(O)c21 | 85.5% | 41.3% | -47.3% (active) | -98.6% (active) | -8.97% (active) | -77.5% (active) | -53.1% (active) | 86.3% | -2.51% (active) | -1.02% (active) |
